# Assay outcomes (PubChem)
# In the library only some 12% were active in any assay of this set; here they are far more common.
# PLK1 PBD inh: blocks phosphopeptide binding to human PLK1 polo-box domain | P53350 | Plk1 PBD binding of FITC phosphopeptide, fluorescence polarization | Potency, µM, for inactives: max response, negative = inhibition, usual class: inhibitors | actives 2.8% (n = 360,000) | AID 720504; also: series mostly up to about 57 µM; nearly all actives have a fitted effect of over 65% in size
# ALDH1A1 block: blocks purified human ALDH1A1 activity; P00352; actives 7.3% (n = 220,000); Potency, µM (top dose mostly 75.3 µM), for inactives: at the top dose activity, negative = inhibition, actives largely listed as inhibitors; Purified ALDH1A1, NADH fluorescence, propionaldehyde substrate; AID 1030; active = well fitted inhibition curve with a large enough effect, not every such curve was filed as active; inconclusive = small, poorly fitted or top-dose-only effect, or another doubt; inactive = no such curve, though single readings can be large or run the other way;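 also: plate controls were no enzyme wells and a reference inhibitor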
# RORgamma inh: ROR gamma (mouse) transcription inhibition. P51450. Drosophila S2 Gal4-RORgamma UAS-luciferase reporter, 20 h. Potency, µM (series often up to 53.6 µM), for the others: at the top dose activity change, negative = inhibition, usual class: inhibitors. actives 5.4% (n = 310,000). AID 2551; also: nearly all actives have a fitted effect of over 60% in size
# Target sequence (P51450 whole entry, looked up, the tested form may be a part): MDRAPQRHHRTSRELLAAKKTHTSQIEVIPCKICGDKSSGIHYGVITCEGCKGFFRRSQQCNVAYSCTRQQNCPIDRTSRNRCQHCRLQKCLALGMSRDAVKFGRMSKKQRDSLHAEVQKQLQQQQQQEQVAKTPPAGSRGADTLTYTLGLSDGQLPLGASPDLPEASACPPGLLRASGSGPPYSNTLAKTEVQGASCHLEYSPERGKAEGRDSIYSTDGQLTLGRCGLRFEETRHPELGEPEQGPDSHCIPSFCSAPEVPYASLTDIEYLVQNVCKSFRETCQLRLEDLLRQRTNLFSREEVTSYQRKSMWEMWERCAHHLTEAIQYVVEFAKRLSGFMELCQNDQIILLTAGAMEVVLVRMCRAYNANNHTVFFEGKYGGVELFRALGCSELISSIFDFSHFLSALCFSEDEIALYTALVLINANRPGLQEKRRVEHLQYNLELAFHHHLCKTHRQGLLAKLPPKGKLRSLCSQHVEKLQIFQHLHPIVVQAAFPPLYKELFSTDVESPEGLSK
#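 Using a luciferase readout, inhibitors were identified by reduced reporter activity in Drosophila cells coexpressing a copper-inducible Gal4–ROR gamma fusion and UAS-driven Photinus luciferase, incubated 20 hr after 700 uM copper sulfate.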
# VP16 counter: counter-screen for ROR gamma inhibitors: Gal4-VP16 reporter; Drosophila S2 Gal4-VP16 UAS-luciferase, luminescence, 20 h; Potency, µM (top dose mostly 53.6 µM), inactives show top-dose activity, negative = inhibition, usual class: inhibitors; actives 3.5% (n = 310,000);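 also: Gal4-VP16 expression switched on by copper sulfate through the metallothionein promoter; nearly all actives have a fitted effect of over 50% in size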
# Sfp inh: inhibitors of Bacillus subtilis Sfp phosphopantetheinyl transferase; Q9F4F7; Potency, µM, for inactives: largest response in the series, negative = inhibition, most hits filed as inhibitors; actives 3.5% (n = 310,000); Biochemical Sfp PPTase activity, qHTS;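 also: the enzyme is Sfp with the accession as filed and its product quenches rhodamine fluorescence; 0% = enzyme reaction without inhibitor and -100% = no enzyme wells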
#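 Reaction rates are the 30-min fluorescence difference (ex 525, em 598 nm) in wells containing 15 nM Sfp, 5 uM rhodamine-CoA and 12.5 uM BHQ-2-YbbR at pH 7.6 with 10 mM MgCl2.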
# * hit, by the source's call; u = inconclusive; x = not tested or not shown; [ ] = another dose, or the depositor's remark. Unless noted, calls follow the shape of the dose curve; as a rule, active = well fitted curve in the direction sought with a large enough effect; inconclusive = small, poorly fitted or top-dose-only effect, or another doubt; inactive = no such curve, though single readings can be large; an effect the other way counts as inactive or inconclusive. Unless noted, % is scaled to controls: 0 for no effect and ±100 for the full control effect; potency is read from the fitted curve at half-maximal effect.
SMILES,PLK1 PBD inh,ALDH1A1 block,RORgamma inh,VP16 counter,Sfp inh
COc1ccccc1C(=O)Nc1nc2ccccc2s1,-1%,x,0.63µM*,1µM*,8%
C=CCN1C(=O)C(Cc2ccc(OCC)cc2)S/C1=N\N=C\c1cccs1 (centres undefined),-1%,4.5µM*,-11%,6%,11%
CC1CCC(O)([C@](C)(C(=O)O)c2ccccc2)CC1 (some centres undefined),x,1%[13.5 µM],x,x,x
Cc1cc(C)cc(NC(=O)CSc2nnc(-c3ccccc3C)o2)c1,3%,0%,-30%,u,16%
Cc1ccc(-c2csc(N3CCN(c4ccc5nc(-c6ccncc6)n(CCN6CCCCC6)c5c4)CC3)n2)cc1,u,x,u,-5%,56µM*
Cc1ccc(-c2nc3ccc(Cl)cc3c(=O)n2O)cc1,-10%,x,u,11µM*,13%
Oc1cc(OCc2ccccc2)ccc1-c1[nH]ncc1-c1ccccc1,5%,x,10µM*,u,13%
CC(C)CN1C(=O)/C(=C/c2ccco2)NC1=S,u,4µM*,u,u,35µM*
COCCCN1C(=O)C(CC(=O)NCc2ccco2)CC(C(=O)N(C(C)C)C(C)C)=C1C (centres undefined),0%,x,x,x,x
CN(CC(=O)Nc1ccc(Cl)cc1)CC(=O)Nc1ccc(C(N)=O)cc1,2%,32µM*,u,7%,5%
O=C(O)C/C(=C\c1ccccc1)C(=O)O,x,4%[13.5 µM],x,x,x
NC(=O)c1ccc(NC(=O)c2cncn2-c2ccccc2)cc1,24µM*,x,16%,14%,19%
O=C(O)CC12CC3CC(C1)CC(n1ncc(NCC4CCCO4)c(Cl)c1=O)(C3)C2 (centres undefined),1%,25µM*,13%,0%,22%
O=C(CSc1nc2ccccc2c(=O)n1CC1CCCO1)NCCc1ccccc1 (centres undefined),-6%,x,1%,-9%,6%
CCC/C=N/NC(=O)c1cc(Br)ccc1O,-4%,-2%,11µM*,u,17%
COCc1cc(C)nc2sc(C(=O)NN)c(-n3cccc3)c12,-5%,0.5µM*,u,-16%,1%
O=C(CC1C(=O)NCCN1CC1CCCCC1)NCc1ccc(Cl)cc1 (centres undefined),-8%,20µM*,11%,3%,4%
COc1ccc(CCN2CC(C(=O)Nc3ccc4c(c3)OCO4)CC2=O)cc1OC (centres undefined),u,-4%,5%,-3%[10 µM],-2%
COc1cccc(CN2CCC(C(=O)NC(C)c3cccc4ccccc34)CC2)c1 (centres undefined),-9%,x,x,x,x
COc1ccccc1NC(=S)N(CCc1ccc(OC)c(OC)c1)Cc1ccccn1,-5%,-16%,11µM*,17%[10 µM],-15%
Cc1cn([C@H]2C[C@H](O)[C@@H](CNCc3ccc(-c4cc(Cl)ccc4C(F)(F)F)o3)O2)c(=O)[nH]c1=O,-5%,x,x,x,x
C=C[C@]1(C)C[C@@H](OC(=O)CSCCN(CC)CC)[C@]2(C)C(C)CC[C@]3(CCC(=O)[C@H]32)[C@@H](C)[C@@H]1O (some centres undefined),-5%,x,2%,0%,14%
Oc1c(CN2CCOCC2)cc(-c2ccccc2)cc1CN1CCOCC1,-3%,3%,-20%,3%,10%
Cc1cccc(CNc2cc(-c3cccnc3)ncn2)c1,x,u,39%,-1%,-6%
CCOCCCNC(=O)C(NC(=O)Cc1cccs1)c1ccc(Cl)cc1 (centres undefined),-6%,-3%,u,13µM*,13%
SMILES,PLK1 PBD inh,ALDH1A1 block,RORgamma inh,VP16 counter,Sfp inh
c1ccc(-c2nc(-c3ccncc3)no2)cc1,-2%,4%,17%,-17%,-1%
COc1cccc(-n2c(C)nc3c(cnn3-c3ccc(C)cc3)c2=O)c1,-7%,-5%,44%,-5%,10%
CNc1nc(-c2ccc3c(c2)CCN3C(=O)c2ccccc2F)cs1,-16%,25µM*,-36%,1%,-26%
O=C(NCc1cccc(F)c1)C1CCN(C(=O)c2sccc2-n2cccc2)CC1,9%,5µM*,15%,-18%,3%
O=C(/C=C/C#Cc1cccc(NS(=O)(=O)c2ccccc2)c1)NO,x,x,u,u,-16%
Cc1ccc(NC(=O)CSc2nnc3c(n2)[nH]c2ccccc23)cc1,-1%,x,11%,-2%,14%
CCOc1ccc(-n2c(O)c(/C=N/NC(=O)C3COc4ccccc4O3)c3ccccc3c2=O)cc1 (centres undefined),-9%,-4%,3.2µM*,4.5µM*,25%
C#C[C@@]1(O)CCC2C3CCc4cc(O)ccc4C3CC[C@@]21C (some centres undefined),x,14%,-1%,0%,2%
c1ccc(-c2nc3nc4ccccc4nc3n2Cc2ccco2)cc1,-14%,u,-91%,20µM*,10µM*
Cc1cccc(C)c1-n1nnnc1C1c2ccccc2C(=O)N1CCCn1ccnc1 (centres undefined),-9%,x,x,x,x
C=CCNc1ncnc2c1ncn2[C@H]1CN(Cc2cc(OC)c(OC)c(OC)c2)C[C@@H](CO)O1,-12%,x,x,x,x
Cc1cc([N+](=O)[O-])nn1CC(=O)NNC(=S)Nc1ccc([N+](=O)[O-])cc1,-19%,22µM*,-42%,-18%,7%
CC(=O)c1ccc(NC(=O)c2ccc3nc(-c4ccco4)c(-c4ccco4)nc3c2)cc1,24µM*,3.2µM*,-11%,9%,13µM*
O=C1NC(=S)NC1=Cc1ccc(O)cc1,7%,x,x,x,x
COc1cccc(Cc2n[nH]c(=S)n2Cc2ccco2)c1,-12%,x,3.5µM*,-25%,-1%
CCn1nc(NS(=O)(=O)c2ccc(NC(C)=O)cc2)c2cc3ccccc3nc21,24µM*,x,0%,-6%,23%
CCn1c(C)cs/c1=N\C(=S)Nc1ccccc1C,-9%,13%,2.2µM*,5.6µM*,8%
CO[C@@H]1COC(=O)C/C=C\[C@@H](C)[C@H](OC)COC(=O)[C@H](COCc2ccccc2)NC(=O)C/C=C\[C@H]1C,x,-15%[13.5 µM],13%[10 µM],-3%[10 µM],-11%
CC(C)(C)OC(=O)C[C@H]1C/C=C\C[C@@H](CC(=O)N(CCO)Cc2ccccc2)C(=O)N[C@H](Cc2c[nH]c3ccccc23)COC1=O,6%,x,x,x,x
c1ccc(Cc2nnc3sc(-c4ccccn4)nn23)cc1,24µM*,14µM*,-31%,0%,u
CC(NC(=O)Cn1ccsc1=N)C12CC3CC(CC(C3)C1)C2 (centres undefined),7.5µM*,-6%,-11%[10 µM],-5%,6%
O=C(Nc1nnc(-c2ccc(Cl)cc2)o1)NC1CCCCC1,-3%,9%,u,3.5µM*,26%
COc1ccc(NC(=O)CCS(=O)(=O)c2ccc3c(c2)CCCN3C(C)=O)cc1,-6%,u,9%,2%,4%
Cc1[nH]c2ccccc2c1/C=N/NC(=O)CCC(=O)NCc1ccccc1,12µM*,4%,-15%,-2%,2%
COc1ccc(NC(=O)CCCn2c(=O)c3sccc3n(Cc3ccccc3C)c2=O)cc1,-3%,4µM*,29%[10 µM],-1%,-21%
COc1ccccc1CC(=O)N1CCCC(CCC(=O)NCc2ccccc2F)C1 (centres undefined),-9%,x,16%,10%,15%
